Results taken from PubChem BioAssay (NCATS).
Inconclusive results are not listed. Entries that show only a call come without a potency. Active and inactive are the calls of the source. Calls come from the whole dose curve; as a rule, active = well fitted cell-killing curve with a large enough effect; inconclusive = small, poorly fitted or top-dose-only effect, or effect the other way; inactive = no such curve, though single readings can be large or run the other way.

test: Quantitative High-Throughput drug screen in 47 multiple myeloma cell lines against the NCATS MIPE library collection: KMS12PE_JCRB cell viability assay (AID 1918972); conditions: KMS12PE myeloma viability, CellTiter-Glo ATP, 48 h; series mostly up to 45.8 µM; note: nearly all actives have a fitted effect of over 30% in size
Text: PI: Beverly A. Mock Ph.D.
Laboratory of Cancer Biology and Genetics,
Center for Cancer Research, National Cancer Institute,
National Institute of Health, Bethesda, Maryland
Drug resistance and disease progression are common in multiple myeloma (MM) patients, underscoring the need for new therapeutic combinations. […] We hypothesized that effective combinations would reduce MYC expression and enhance p16 activity. […] These preclinical data identify potentially useful drug combinations for evaluation in drug-resistant MM and reveal potential mechanisms of combined drug sensitivity.
Described herein is the primary MIPE qHTS used to cherrypick compounds. Validated compounds were then further tested for potential synergistic activiy.
[1] Peat TJ, Gaikwad SM, Dubois W, Gyabaah-Kessie N, Zhang S, Gorjifard S, Phyo Z, Andres M, Hughitt VK, Simpson RM, Miller MA, Girvin AT, Taylor A, Williams D, D'Antonio N, Zhang Y, Rajagopalan A, Flietner E, Wilson K, Zhang X, Shinn P, Klumpp-Thomas C, McKnight C, Itkin Z, Chen L, Kazandijian D, Zhang J, Michalowski AM, Simmons JK, Keats J, Thomas CJ, Mock BA. Drug combinations identified by high-throughput screening promote cell cycle transition and upregulate Smad pathways in myeloma. Cancer Lett. 2023 Aug 1;568:216284. doi: 10.1016/j.canlet.2023.216284. Epub 2023 Jun 24. PMID: 37356470; PMCID: PMC10408729.
SEQUENCE No. (e.g., 1, 2, 3, etc.); […] (e.g., Cells, Incubation, Reagent, etc.); VALUE and DESCRIPTION.
1; Cells; 5 uL; white, solid bottom 1536-well Greiner assay plate.
2; Compounds; 23 nL; Kalypsis pin tool (Wako USA) equipped with a 1536-well pin head to transfer to the assay plates.
3; Incubation; 48 hours; 37C incubation.
4; Reagent;5uL; CellTiter Glo (Promega).
5; Detector; 425V; Luminescence; Viewlux PerkinElmer.
NOTES (numbers refer to Sequence numbers above)
1. The cell-based screening methods employed in this study were like those previously published. Briefly, the corresponding myeloma cell lines were screened in 1,536-well plates with 500 cells, 5-uL per well for inhibition of cell viability (assessed by measuring ATP levels with CellTiterGlo).
2. NCATS MIPE 4.0 library of approved and investigational drugs were added using the Kalypsis pin tool. Wells treated with DMSO only for 100% viability and media only wells for 0% viability were used as controls.
3. The assay plates were covered and incubated for 48 hours in a 37C, 5% CO2 incubator with controlled humidity.
4. After 48 hours, CellTilter-GloTM luminescent substrate mix (Promega) reagent was added to the assay plate and plates we incubated for 5 min at room temperature.
5. Signal was measured as median relative luminescence units on a ViewLux (PerkinElmer) multiplate reader.
[1] Heske CM, Davis MI, Baumgart JT, Wilson K, Gormally MV, Chen L, Zhang X, Ceribelli M, Duveau DY, Guha R, Ferrer M, Arnaldez FI, Ji J, Tran HL, Zhang Y, Mendoza A, Helman LJ, Thomas CJ. Matrix Screen Identifies Synergistic Combination of PARP Inhibitors and Nicotinamide Phosphoribosyltransferase (NAMPT) Inhibitors in Ewing Sarcoma. Clin Cancer Res. 2017 Dec 1;23(23):7301-7311. doi: 10.1158/1078-0432.CCR-17-1121. Epub 2017 Sep 12. PMID: 28899971; PMCID: PMC6636827.
Potency is the fitted concentration of half-maximal effect.

Compound	Potency
CCC[C@H](N[C@@H](C)C(=O)N1[C@@H]2CCCC[C@H]2C[C@H]1C(=O)O)C(=O)OCC	6.62 µM (active)
CC(C)n1c(C=C[C@H](O)C[C@H](O)CC(=O)O)c(-c2ccc(F)cc2)c2ccccc21	3.32 µM (active)
CC1(C)[C@H]2CC[C@]3(C)[C@@H](C(=O)C=C4[C@@H]5C[C@@](C)(C(=O)O)CC[C@]5(C)CC[C@]43C)[C@@]2(C)CC[C@@H]1O	inactive
Cn1cc(-c2ccc3nnc(Sc4ccc5ncccc5c4)n3n2)cn1	5.26 µM (active)
Cc1cc2nc3c(=O)[nH]c(=O)nc-3n(CC(O)C(O)C(O)CO)c2cc1C (stereo not given)	inactive
CNC(=O)c1cc(COc2nnc(Nc3ccc(Cl)cc3)c3ccoc23)ccn1	6.62 µM (active)
Cc1nc(NC(=O)N2CCC[C@@H]2C(N)=O)sc1-c1csc(C(C)(C)C)n1	4.69 µM (active)
Nc1ccn([C@@H]2O[C@H](CO)[C@@H](O)[C@H]2O)c(=O)n1	inactive
NC(=O)c1ncn([C@@H]2O[C@H](CO)[C@@H](O)[C@@H]2O)n1	inactive
CC1=C(C(=O)Nc2cc3cn[nH]c3cc2F)C(c2ccc(C(F)(F)F)cc2)CC(=O)N1 (stereo not given)	inactive
CCNC(=O)Nc1ccc(Oc2ncnc(N)c2C=NOC)cc1Cl	2.96 µM (active)
COc1cc2c(cc1OC)[C@@H]1Cc3ccc(OC)c(OC)c3CN1CC2	0.332 µM (active)
COc1cc2ncnc(Nc3cc(Br)c(O)c(Br)c3)c2cc1OC	6.62 µM (active)
CC(C)CN(C[C@H](O)[C@H](Cc1ccccc1)NC(=O)O[C@H]1CCOC1)S(=O)(=O)c1ccc(N)cc1	inactive
O=c1cc(-c2ccc(O)c(O)c2)oc2cc(O)cc(O)c12	inactive
O=S(=O)(O)c1ccc2cc(N=Nc3cc(S(=O)(=O)O)c4cccnc4c3O)ccc2c1	inactive
NS(=O)(=O)c1cc(Cl)c(Cl)c(S(N)(=O)=O)c1	inactive
CC1CCN(c2cc(N3CCN(C)CC3)ccc2NC(=O)c2cc(C#N)c[nH]2)CC1	inactive
CCCCOCCOc1nc(-c2ccc(C(=O)O)c(F)c2)sc1C	inactive
COc1ccc(CCN(C)CCCOc2ccc(S(=O)(=O)c3[nH]c4ccccc4c3C(C)C)cc2)cc1OC	inactive

Compound	Potency
CN1CC(=O)N2C(Cc3c([nH]c4ccccc34)[C@H]2c2ccc3c(c2)OCO3)C1=O (stereo not given in full)	inactive
CN(C)CCOc1ccc(C(=C(CCCl)c2ccccc2)c2ccccc2)cc1	inactive
CSc1cccc(Nc2ncc3cc(-c4c(Cl)cccc4Cl)c(=O)n(C)c3n2)c1	0.059 µM (active)
O=C(Nc1cccc2c(=O)cc(-c3nn[nH]n3)oc12)c1ccc(OCCCCc2ccccc2)cc1	20.9 µM (active)
CN1C(=O)C[C@H](C(=O)N[C@@H](Cc2cnc[nH]2)C(=O)N2CCC[C@@H]2C(N)=O)NC1=O	inactive
CCc1cc(-c2n[nH]c(C)c2-c2ccc3c(c2)OCCO3)c(O)cc1O	5.26 µM (active)
Nc1[nH]nc2nnc(-c3c(-c4ccccc4)nn4ccccc34)cc12	2.35 µM (active)
CNC1CCC(N(Cc2cccc(-c3ccncc3)c2)C(=O)c2sc3ccccc3c2Cl)CC1 (stereo not given)	8.33 µM (active)
O=c1[nH]nc(OCCCc2ccc(Cl)cc2)c(NCc2cccnc2)c1Br	2.64 µM (active)
CCCC1OC2C[C@@H]3[C@H]4CCC5=CC(=O)C=C[C@]5(C)[C@H]4C(O)C[C@]3(C)[C@]2(C(=O)CO)O1 (stereo not given in full)	inactive
C=C1c2cccc(O)c2C(O)=C2C(=O)[C@@]3(O)C(O)=C(C(N)=O)C(=O)[C@@H](N(C)C)[C@@H]3[C@@H](O)[C@H]12	inactive
O=C(CCCN1CCN(c2ccc(F)cc2)CC1)NC1c2ccccc2CSc2ccccc21 (stereo not given)	4.18 µM (active)
CCOC(=O)[C@H]1O[C@H]1C(=O)N[C@@H](CC(C)C)C(=O)NCCC(C)C	inactive
O=C(Nc1cccc(C(F)(F)F)c1)Nc1cc(S(=O)(=O)NC2CC2)ccc1-c1ccsc1	inactive
CC[C@H](C)n1cc(C)c2c(C(=O)NCc3c(C)cc(C)[nH]c3=O)cc(-c3ccc(N4CCNCC4)nc3)cc21	inactive
O=C(NC[C@H](O)CO)c1ccncc1Nc1ccc(I)cc1F	14.8 µM (active)
COc1cc(CNC(=O)CCCCC=CC(C)C)ccc1O	inactive
O=C(c1ccc(F)c(F)c1Nc1ccc(I)cc1F)N1CC(O)([C@H]2CCCCN2)C1	16.6 µM (active)
CCN1CCC(n2cc(CNc3cc(Cl)c4ncc(C#N)c(Nc5ccc(F)c(Cl)c5)c4c3)nn2)CC1	8.33 µM (active)
NC(=O)c1noc([C@H](CCCC2CCCCC2)CC(=O)NO)n1	5.26 µM (active)
